Structures are written as SMILES. Out of some 190,000 compounds screened, about 810 (0.43%) were called active. This excerpt belongs to a sample that is enriched for actives. Values without a mark were called inactive. Rule as the data show it: active = inhibition above about 50%; inactive = the rest.

The text below walks through data of PubChem BioAssay AID1209 (Sanford-Burnham Center for Chemical Genomics, 2008).

In this assay the target is Mannose-6-phosphate isomerase (Homo sapiens) (UniProt P34949). The assay can be described thus: inhibitors of human PMI, primary screen, biochemical, fluorescence intensity, coupled assay (AID 1209).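 Also: plate controls were DMSO vehicle for no effect and wells lacking substrate for full effect.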 Particulars: purified PMI enzyme, at 20 µM, active compounds read high.
Sequence of Mannose-6-phosphate isomerase (Homo sapiens) (P34949 whole entry, looked up): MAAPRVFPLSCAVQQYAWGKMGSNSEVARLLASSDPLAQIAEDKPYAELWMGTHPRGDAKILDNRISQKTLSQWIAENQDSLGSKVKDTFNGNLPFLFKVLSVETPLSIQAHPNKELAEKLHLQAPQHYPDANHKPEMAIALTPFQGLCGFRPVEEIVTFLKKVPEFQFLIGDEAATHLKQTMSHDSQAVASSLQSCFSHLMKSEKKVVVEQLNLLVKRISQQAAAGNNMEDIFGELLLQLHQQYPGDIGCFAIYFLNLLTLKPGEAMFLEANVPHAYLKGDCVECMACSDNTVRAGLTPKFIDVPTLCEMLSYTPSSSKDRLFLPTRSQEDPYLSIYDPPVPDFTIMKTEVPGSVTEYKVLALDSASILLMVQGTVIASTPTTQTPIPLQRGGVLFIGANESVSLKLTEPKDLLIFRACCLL
The inhibition is the relative decrease from the control value, in per cent. For the compound `COc1ccccc1NC(=O)c1ccc(NC(=O)COC(=O)C2CCCCC2)cc1`, the inhibition is 10.6%.

In the case of `O=C(CCCN1C(=O)/C(=C/c2ccccc2)SC1=S)Nc1cccc(O)c1`, the inhibition was 13%. Take `Cc1ccc(-c2nc(N)sc2-c2ccc(C)cc2)cc1`: the inhibition was 13.3%. Turning to `CC(=O)NC1=NN(C(C)=O)C(c2ccccc2)S1` (stereo not given), the inhibition was 10.4%.

Regarding `CCOC(=O)c1c(C)c(C(=O)NCc2ccccc2OC)c(C)n1C`, the inhibition was 11.8%. With `NCCCNC(=O)c1ccc(/C=N/O)nc1`, the inhibition is 0.9%. The value for `COc1ccc(/C=N/Nc2cc(N(C)C)nc(N(C)C)n2)cc1` was 61.2% (active); that for `COc1ccc(NC(=O)c2ccc3nccnc3c2)cc1` was -5.2%; that for `NCc1oc(-c2ccccc2)cc1C(=O)O` was -55.4%.

Turning to `CCOC(=O)C1=C(C)N(C)C(=O)NC1c1c(C)nn(-c2ccccc2)c1C` (stereo not given), the inhibition was -0.2%. For the compound `CCn1c2ccccc2c2nc3ccccc3nc21`, the inhibition was 4.5%. The value for `C=CCn1c(SCC(=O)N2CCCCC2)nnc1-c1ccncc1` was -1.3%; that for `O=c1[nH]c2cc3c(cc2cc1CN(Cc1cccnc1)C(=S)NCc1ccco1)OCO3` was 53.9% (active); that for `CCN1CCCC1CNS(=O)(=O)c1cccc(C(F)(F)F)c1` (stereo not given) was -14.5%. Then `CC(C)[C@H](NC(=O)c1ccccc1)C(=O)OCC(=O)N1CC(=O)Nc2ccccc21`, with 14.2%; and `O=C(Nc1ccc([N+](=O)[O-])cc1)Nc1ccc(N2CCOCC2)c2nonc12`, with 34.2%; and `COc1cccc(NC(=O)c2ccc(-c3ccccc3[N+](=O)[O-])o2)c1`, with -13.3%. Regarding `OC(COCC1COc2ccccc2O1)CN1CCN(c2ccccc2)CC1` (stereo not given), the inhibition is 1.8%. Regarding `Cc1ccc(-n2nnc3c(=O)n(Cc4ccccn4)cnc32)cc1C`, the inhibition was -5.8%. The value for `CCOC(=O)c1c(C)n(C)c2ccc(OCC(N)=O)cc12` was 16.5%; that for `O=C(Nc1cc(N2CCOCC2)ncn1)NC1(C(F)(F)F)Oc2ccc(Cl)cc2O1` (stereo not given) was 74.1% (active). With `C/C(=N\NC(=O)c1nn(C)c(C)c1Br)c1cccc(NC(=O)c2ccoc2C)c1`, the inhibition was -8.4%.

Consider `CCC(=O)Nc1ccccc1-c1nnn(CC(=O)N2c3ccccc3CC2C)n1` (stereo not given), for which the inhibition is 13%.

Regarding `Cc1ccc(-n2nc3c4c(cccc4c2=O)-c2ccccc2-3)cc1`, the inhibition was 14.2%.

Take `S=C(NCC1CCCO1)Nc1cccc(Cl)c1` (stereo not given): the inhibition is -4.4%. The value for `COc1ccccc1N1C(=O)CC(Sc2nc(C)cc(C)n2)C1=O` (stereo not given) was 0.4%; that for `Cn1ccnc1Sc1cc(NCCCO)c([N+](=O)[O-])c2nonc12` was -0.6%; that for `Cc1nnsc1SC(C)C(=O)O` (stereo not given) was 64.6% (active).

As to `Nc1c(C(=O)N2CCCCC2)sc(=S)n1-c1ccccc1`, the inhibition is 57.7% (active). On to `CSc1ccc(/C=C/c2ccc3cccc(O)c3n2)cc1`, for which the inhibition is -33.5%. `O=C1CSC(=Nc2ccccc2)N1Cc1ccccc1`: the inhibition is 6.4%. Consider `CCN(CC)c1ccc(NC(=O)c2ccc(=O)[nH]c2)cc1S(=O)(=O)Nc1ccccc1OC`, for which the inhibition was 61.7% (active).

Consider `CC1(C)CC(=O)c2sc(NC(=O)c3ccc4ncsc4c3)nc2C1`, for which the inhibition was -7.8%. The value for `Cc1nc(SCC(=O)c2ccc(F)cc2)n[nH]1` was -6.3%; that for `Oc1ccc(C(=S)N2CCN(c3cccc(Cl)c3)CC2)cc1` was 59.2% (active); that for `CCOC(=O)c1c(N)sc(N)c1C(=O)OCC` was 60.1% (active). On to `COc1ccc(-c2noc(CN(C(=O)C(C)(C)C)C(C)C)n2)cc1`, for which the inhibition was 15.9%. The value for `Fc1ccc(C2=Nn3c(Cc4ccccc4)nnc3SC2)cc1` was 11.2%; that for `CCOCc1[nH]c(=S)[nH]c(=O)c1Cc1ccc(OCC(C)C)cc1` was -4%; that for `C/C(=N\NC(=O)C(c1ccccc1)c1ccccc1)c1ccccn1` was -5%.

`Cc1ccc(NC(=O)CSc2nnc(C)n2-c2ccccc2)cc1`: the inhibition was -1.7%. The value for `COC(=O)C1CCN(C2CC(=O)N(c3cc(C)cc(C)c3)C2=O)CC1` (stereo not given) was -1.3%. For `CSc1nc2sc(-c3ccccc3)cc2c(=O)n1N`, the inhibition is -6.6%. Turning to `COCCN=c1scc(-c2ccccc2)n1/N=C/c1c[nH]c2ccccc12`, the inhibition was 25.3%. The value for `CCC(C)(C)NC(=O)C(OC(=O)c1ccco1)c1ccccc1OC` (stereo not given) was 14.2%; that for `COCCNC(=S)Nc1ccc([N+](=O)[O-])cc1C` was 2%. With `CCN(CC)c1ccc(NC(=O)c2ccccc2F)cc1S(=O)(=O)Nc1ccccc1OC`, the inhibition was 15.4%. The value for `Cc1ccccc1-c1nnc(NC(=O)c2cc3ccccc3oc2=O)s1` was -1.2%; that for `CCN1CCN(S(=O)(=O)Cc2ccccc2)CC1` was -0.2%; that for `CC1=NOC(=O)/C1=C/c1ccc(-c2ccc(Cl)cc2)o1` was 21.9%.

With `COc1ccc(C(O)Cc2nc3ccccc3n2C)cc1OC` (stereo not given), the inhibition is -8.6%. Then `CCN1CCN(C(c2cccc(OC)c2)c2sc3nc(C)nn3c2O)CC1` (stereo not given), with 2.4%.

Regarding `CC1CCc2c(sc(NC(=O)Cn3nc(C(F)(F)F)c4c3CCCCC4)c2C#N)C1` (stereo not given), the inhibition was -0.9%. The value for `Cc1c(Nc2cc(N3CCOCC3)c3nonc3c2[N+](=O)[O-])c(=O)n(-c2ccccc2)n1C` was 19.4%; that for `CCN(CC)S(=O)(=O)c1ccc(/C=C/C(=O)OCC(=O)Nc2ccc(S(N)(=O)=O)cc2)cc1` was 70.7% (active); that for `O=C(NC1CCCCC1)C(=S)N1CCOCC1` was 10.9%.

With `Cc1cc(C)cc(-n2cc(C(=O)O)c(=O)cc2C)c1`, the inhibition is 5.3%.

On to `N#CC(c1ccc(F)cc1)c1ccc(C(=O)c2ccc(F)cc2)cc1` (stereo not given), for which the inhibition was 5.1%. For `CN=c1scc(-c2ccccc2F)n1/N=C(\C)c1cccnc1`, the inhibition is -9.3%. With `CC1CCC/C(=C\Nc2ccc3c(c2)OCO3)C1=O` (stereo not given), the inhibition was 8.9%. Then `CCN(CC)S(=O)(=O)c1ccc(NC(=O)COC(=O)CNS(=O)(=O)/C=C/c2ccccc2)cc1`, with 5.2%; and `COC(=O)c1ccc2nc(C)c(C)nc2c1`, with -5.7%; and `CC(C)OC(=O)c1cccc(C(=O)Oc2ccccc2)n1`, with -3.1%. In the case of `Cc1ccc(OCc2nnc(NC(=O)c3ccco3)s2)cc1`, the inhibition was -5.1%. The value for `CN(CCO)C1=CC(=O)CC(C)(C)C1` was -12.5%; that for `COc1ccc(-c2csc(NC(=O)C3CC(=O)N(c4ccc5c(c4)OCCO5)C3)n2)cc1` (stereo not given) was 5.8%. Then `O=[N+]([O-])c1c(NCCO)cc(N2CCCCC2)c2nonc12`, with 57.8% (active); and `O=C(CCN1CCN(c2ccccc2F)CC1)Nc1ccccc1F`, with -9.9%; and `CCOC(=O)C1C(c2ccc(O)c(OCC)c2)NC(=S)NC1(O)C(F)(F)F` (stereo not given), with -6.6%. The value for `CN1/C(=N\O)c2cccc3cccc1c23` was 5.7%; that for `COc1ccccc1-n1c(SCC(=O)NCc2ccc3c(c2)OCO3)nc2cc([N+](=O)[O-])ccc21` was 59.9% (active); that for `O=S(=O)(Nc1cc(Sc2ncn[nH]2)c(O)c2ccccc12)c1ccccc1` was 99.3% (active). With `CCOc1cc(CNc2ccc(N3CCCC3)cc2)cc(Cl)c1OC`, the inhibition is 83% (active). The value for `c1ccc2[nH]c(SCCN3CCOCC3)nc2c1` was -3.1%. Then `CC1(C)CC(CCC(=O)Nc2ccc(S(N)(=O)=O)cc2)C(=O)O1` (stereo not given), with -3.1%. The value for `CC(=O)c1c(C(=O)O)[nH]c(C(=O)O)c1C` was 108% (active); that for `COc1ccc(CC2(C)OC(c3ccc(Cl)cc3)=NN2C(C)=O)cc1` (stereo not given) was 19%. `CCOC(=O)c1sc(N/N=C/c2cccc(C)c2)nc1C`: the inhibition was 7.8%. On to `Cc1ccc(NC(=O)Nc2c(C)n(C)n(-c3ccccc3)c2=O)cc1C`, for which the inhibition is -4%. Then `Nc1ccccc1NC1CCCCC1`, with 64.3% (active); and `COc1nc(N2CCCCCC2)nc(N2CCCCCC2)n1`, with 2.3%; and `COc1cccc(N2CCN(Cc3ccsc3)CC2)c1`, with -5.2%. For the compound `COc1ccc(-n2c(N)c(C(=O)NCC3CCCO3)sc2=S)cc1` (stereo not given), the inhibition is 6%. Then `Cc1cccc(NC(=O)CSc2nnc(-c3n[nH]c4ccccc34)o2)c1`, with 17.6%; and `O=C(O)CS(=O)(=O)CC(=O)NCc1cccc(C(F)(F)F)c1`, with -2.8%; and `Cc1ccccc1CNC(=O)Cc1cccs1`, with 2%. Then `Oc1c(CN2CCCCC2)cc(Br)c2cccnc12`, with 51.6% (active). In the case of `O=C1CCC([N+](=O)[O-])C(c2cccc(Br)c2)N1` (stereo not given), the inhibition is -1%. Then `CCCCNS(=O)(=O)c1ccc(NC(=O)C(Sc2ccccc2)c2ccccc2)cc1` (stereo not given), with 23.4%; and `CCN1C(=O)C2(C(C#N)=C(N)Oc3cc(C)oc(=O)c32)c2ccccc21` (stereo not given), with 5.6%; and `CN(C)c1ccc(/C=N/NC(=O)c2nonc2N)cc1[N+](=O)[O-]`, with 12.7%.

Turning to `CC[n+]1ccc(C[n+]2ccccc2)c2ccccc21`, the inhibition was 96.8% (active). Then `Cc1ccc(/C=N/n2c(C)nnc2C)cc1`, with 3.6%; and `COc1ccc2sc(/C=C/c3ccccc3O)[n+](C)c2c1`, with 4.3%; and `CNC(=O)c1ccccc1F`, with 6.4%. Regarding `Cc1cc(C)cc(-n2c(O)c(C=NC3CCS(=O)(=O)C3)c3ccccc3c2=O)c1` (stereo not given), the inhibition is 14.1%. As for `COc1ccc(NS(=O)(=O)c2ccc(N3CCOCC3)c(NC(=O)C(C)C)c2)cc1`, the inhibition was -20%.

For `CC1(C)C(=O)C2(CCCCC2)C(=O)OC1c1cccn1-c1ccc([N+](=O)[O-])cc1` (stereo not given), the inhibition is 2.5%. As to `O=C(/C=C/c1ccc([N+](=O)[O-])cc1)N(c1ccccn1)C1CCCCC1`, the inhibition is -38.1%. The value for `Brc1cccc(-c2nnc3sc(CN4CCC5(CC4)OCCO5)cn23)c1` was 101% (active).
